{"source": "PubChem BioAssay (NCATS)", "note": "Unmarked numbers belong to inactive results. The source made the active and inactive calls. The rule behind the calls is not given here. Potency is the fitted concentration of half-maximal effect.", "data": [{"system": "HIV-1 nucleocapsid protein NCp7 (binding to TG oligonucleotide)", "experiment": "HIV Nucleocapsid (AID 346);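 note: potency is for inhibitors that block NC binding and lower polarization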", "conditions": "HIV-1 NC / fluorescein-TGTGTGTG probe, fluorescence polarization", "how_it_was_run": "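HIV-1 NC (100 nM) binding to fluorescein-labelled ssDNA TG4xF (10 nM) in Hepes pH 7.5, 250mM NaCl, 1uM ZnCl2, TCEP and 2-mercaptoethanol; compounds pin-transferred, 1 hr room temperature, fluorescence polarization read on CCD imager.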", "values": [{"smiles": "Cn1c(=O)c(CCc2ccccc2)nc2cnc(Nc3ccccc3)nc21", "Potency": "> 20 µM"}, {"smiles": "Cc1noc(C)c1-c1cc(Nc2ccccc2)ncn1", "Potency": "> 20 µM"}, {"smiles": "O=C(c1csnn1)N1CCC2(CCCN(c3ccccc3)C2)CC1", "Potency": "> 20 µM"}, {"smiles": "COc1ccc(CNc2ccnc(-c3cccc(C#N)c3)n2)c(OC)c1", "Potency": "> 20 µM"}, {"smiles": "COc1ccc(CNc2nc(-c3ccc4c(c3)OCO4)nc3ccccc23)c(OC)c1", "Potency": "> 20 µM"}, {"smiles": "CN(C)Cc1ccccc1-c1nc(NC2CC2)c2ccccc2n1", "Potency": "> 20 µM"}, {"smiles": "Cc1nc2cnc(N3CCN(C)CC3)nc2n(C)c1=O", "Potency": "> 20 µM"}, {"smiles": "COCC(=O)N1CCC[C@@]2(CCN(C(=O)Nc3ccccc3)C2)C1", "Potency": "> 20 µM"}, {"smiles": "Cc1cccc(CNc2ccnc(-c3cccnc3)n2)c1", "Potency": "> 20 µM"}, {"smiles": "CS(=O)(=O)N1CCC2(CC1)CN(c1ccc(-c3ccccc3)cc1)C2", "Potency": "> 20 µM"}, {"smiles": "CS(=O)(=O)Nc1cccc(-c2ccc3ncnc(NC4CCNCC4)c3c2)c1", "Potency": "> 20 µM"}, {"smiles": "O=c1c(-c2ccc(Cl)cc2)nc2cnc(Nc3ccccc3)nc2n1C[C@H]1CCCO1", "Potency": "0.219 µM (active)"}, {"smiles": "COc1ccc(C(=O)N2CCC[C@@]3(CCN(C(=O)NC(C)C)C3)C2)cc1", "Potency": "> 20 µM"}, {"smiles": "Cc1cnc(CNc2cc(-c3cccnc3)ncn2)cn1", "Potency": "> 20 µM"}, {"smiles": "CNc1nc(-c2ccc(N(C)C)cc2)nc2ccccc12", "Potency": "> 20 µM"}, {"smiles": "CN(C)Cc1ccccc1-c1cc(N(C)Cc2ccco2)ncn1", "Potency": "> 20 µM"}, {"smiles": "COc1ccccc1-c1nc(N2CCOCC2)c2ccccc2n1", "Potency": "> 20 µM"}, {"smiles": "COCCn1c(=O)c(-c2ccc(OC)cc2)nc2cnc(Oc3ccccc3)nc21", "Potency": "> 20 µM"}, {"smiles": "Cc1noc(C)c1C(=O)N1CCC2(CCN(C(=O)Nc3ccccc3)CC2)CC1", "Potency": "> 20 µM"}, {"smiles": "COc1ccc(CNc2ccnc(-c3ccccc3OC)n2)c(OC)c1", "Potency": "> 20 µM"}, {"smiles": "O=C(Nc1cccc(F)c1)N1CC[C@@]2(CCCN(C(=O)c3ccco3)C2)C1", "Potency": "> 20 µM"}, {"smiles": "CS(=O)(=O)N1CCC2(CCCN(Cc3ccccc3)C2)CC1", "Potency": "> 20 µM"}, {"smiles": "O=C(c1cccc(F)c1)N1CCC2(CCN(Cc3ccncc3)CC2)CC1", "Potency": "> 20 µM"}, {"smiles": "O=c1c(-c2cc(F)cc(F)c2)nc2cnc(N3CCNCC3)nc2n1CCc1ccccc1", "Potency": "> 20 µM"}, {"smiles": "FC(F)(F)c1ccccc1-c1ccc2ncnc(NCCN3CCOCC3)c2c1", "Potency": "> 20 µM"}, {"smiles": "Cn1cccc1C(=O)N1CCC2(CCCN(C(=O)Nc3ccccc3)C2)CC1", "Potency": "> 20 µM"}, {"smiles": "COc1ccc(CNc2ccnc(-c3ccc(C(=O)N(C)C)cc3)n2)c(OC)c1", "Potency": "> 20 µM"}, {"smiles": "COc1ccc(-n2c(=O)cnc3cnc(N4CCNCC4)nc32)cc1", "Potency": "> 20 µM"}, {"smiles": "N#Cc1cccc(NC(=O)N2CC[C@@]3(CCCN(C(=O)c4csnn4)C3)C2)c1", "Potency": "> 20 µM"}, {"smiles": "O=c1c(CCc2ccccc2)nc2cnc(N3CCNCC3)nc2n1Cc1cccs1", "Potency": "> 20 µM"}, {"smiles": "Cc1cccc(CNc2ncnc3ccc(-c4ccc5c(c4)OCO5)cc23)c1", "Potency": "> 20 µM"}, {"smiles": "COCCn1c(=O)c(-c2ccc(Cl)cc2)nc2cnc(OC)nc21", "Potency": "> 20 µM"}, {"smiles": "O=c1c(-c2cc(F)cc(F)c2)nc2cncnc2n1Cc1ccccc1Cl", "Potency": "> 20 µM"}, {"smiles": "Cc1noc(C)c1-c1cc(NCc2cccs2)ncn1", "Potency": "> 20 µM"}, {"smiles": "CN(C)c1ncc2nc(CCc3ccccc3)c(=O)n(CCC#N)c2n1", "Potency": "> 20 µM"}, {"smiles": "COCCn1c(=O)c(-c2cn(C)c3ccccc23)nc2cnc(N3CCNCC3)nc21", "Potency": "> 20 µM"}, {"smiles": "CS(=O)(=O)N1CCC2(CC1)CN(C(=O)Nc1cccc(F)c1)C2", "Potency": "> 20 µM"}, {"smiles": "COCCn1c(=O)c(C)nc2cnc(OC)nc21", "Potency": "> 20 µM"}, {"smiles": "Cc1noc(C)c1C(=O)N1CCC2(CCCN(C(=O)NC(C)C)C2)CC1", "Potency": "> 20 µM"}, {"smiles": "COc1ccccc1CCn1c(=O)c(-c2cccs2)nc2cncnc21", "Potency": "> 20 µM"}]}]}
